Among the data in PMC7862700, “An all-to-all approach to the identification of sequence-specific readers for epigenetic DNA modifications on cytosine” are binding signal values, retold here.

Holding throughout (assay): DAPPL (digital affinity profiling via proximity ligation, sequencing); 10 mM Tris-HCl pH 7.5, 50 mM NaCl, 1 mM DTT, 4% glycerol, room temperature, 30 min; GST-TFs on glutathione beads, 16-mer random dsDNA library, 0.1% formaldehyde crosslink after washing; high values mean tight binding
For assay [1], the target named is T1, FLI1 (Homo sapiens, UniProt Q01543 1-452).
T1 sequence: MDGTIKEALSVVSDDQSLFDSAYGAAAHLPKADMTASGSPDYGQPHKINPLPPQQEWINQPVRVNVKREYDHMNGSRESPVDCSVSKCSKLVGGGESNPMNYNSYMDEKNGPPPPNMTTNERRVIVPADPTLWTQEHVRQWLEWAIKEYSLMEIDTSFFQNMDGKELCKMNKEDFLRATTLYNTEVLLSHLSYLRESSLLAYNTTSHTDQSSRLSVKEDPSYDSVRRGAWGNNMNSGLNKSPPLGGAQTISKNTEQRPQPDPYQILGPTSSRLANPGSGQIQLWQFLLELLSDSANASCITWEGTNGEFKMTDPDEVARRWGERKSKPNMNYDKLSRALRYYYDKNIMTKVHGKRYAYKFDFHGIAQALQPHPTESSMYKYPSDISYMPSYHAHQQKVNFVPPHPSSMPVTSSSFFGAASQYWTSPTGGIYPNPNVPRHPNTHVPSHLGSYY
Conditions: protein: recombinant; tags: N-terminal GST; dsDNA, one strand shown. An outline of the steps: (§1)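 Binding signal is given per hexamer as its read frequency for a factor divided by its frequency in the tag-only sample. GST-fused human transcription factors were expressed in yeast, captured on glutathione beads, barcoded with DNA and pooled with that sample, then incubated with 200 nmole of a 16-mer random double-stranded DNA library in Tris/NaCl/DTT/glycerol buffer for 30 min at room temperature. The pools were then washed, crosslinked, proximity-ligated, amplified by PCR and sequenced on an Illumina NextSeq500.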

Assay [2] addresses T2, ELK1 (Homo sapiens, UniProt P19419 1-428).
T2 sequence: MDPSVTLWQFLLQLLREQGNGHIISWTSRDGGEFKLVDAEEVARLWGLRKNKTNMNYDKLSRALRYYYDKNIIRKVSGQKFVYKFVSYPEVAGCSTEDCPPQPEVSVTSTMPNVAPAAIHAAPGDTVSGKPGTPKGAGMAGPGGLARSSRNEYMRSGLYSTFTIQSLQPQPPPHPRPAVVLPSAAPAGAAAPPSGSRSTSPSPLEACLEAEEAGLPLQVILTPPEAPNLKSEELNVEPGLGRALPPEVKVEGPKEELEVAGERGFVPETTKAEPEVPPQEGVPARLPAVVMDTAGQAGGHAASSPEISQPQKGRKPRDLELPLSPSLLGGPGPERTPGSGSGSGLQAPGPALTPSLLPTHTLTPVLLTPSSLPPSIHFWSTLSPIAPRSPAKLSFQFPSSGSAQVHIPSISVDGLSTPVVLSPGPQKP
Conditions: protein: recombinant; tags: N-terminal GST; dsDNA, one strand shown. An outline of the steps: as §1

Assay [3] addresses T3, GABPA (Homo sapiens, UniProt Q06546 1-454).
T3 sequence: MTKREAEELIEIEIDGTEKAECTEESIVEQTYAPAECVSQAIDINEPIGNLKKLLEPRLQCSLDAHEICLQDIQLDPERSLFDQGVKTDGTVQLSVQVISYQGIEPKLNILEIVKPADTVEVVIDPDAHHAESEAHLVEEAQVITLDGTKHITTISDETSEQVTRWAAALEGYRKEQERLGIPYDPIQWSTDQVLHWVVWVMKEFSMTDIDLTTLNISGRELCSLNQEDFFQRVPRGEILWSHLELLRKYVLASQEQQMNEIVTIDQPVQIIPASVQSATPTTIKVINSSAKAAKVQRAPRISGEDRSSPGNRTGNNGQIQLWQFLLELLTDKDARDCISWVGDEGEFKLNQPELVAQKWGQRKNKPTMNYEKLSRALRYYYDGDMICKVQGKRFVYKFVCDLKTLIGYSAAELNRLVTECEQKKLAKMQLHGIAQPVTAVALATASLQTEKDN
The note with it: protein: recombinant; tags: N-terminal GST; dsDNA, one strand shown. In outline: as §1

In assay [4] the target is T4, ERG (Homo sapiens, UniProt P11308 1-479).
T4 sequence: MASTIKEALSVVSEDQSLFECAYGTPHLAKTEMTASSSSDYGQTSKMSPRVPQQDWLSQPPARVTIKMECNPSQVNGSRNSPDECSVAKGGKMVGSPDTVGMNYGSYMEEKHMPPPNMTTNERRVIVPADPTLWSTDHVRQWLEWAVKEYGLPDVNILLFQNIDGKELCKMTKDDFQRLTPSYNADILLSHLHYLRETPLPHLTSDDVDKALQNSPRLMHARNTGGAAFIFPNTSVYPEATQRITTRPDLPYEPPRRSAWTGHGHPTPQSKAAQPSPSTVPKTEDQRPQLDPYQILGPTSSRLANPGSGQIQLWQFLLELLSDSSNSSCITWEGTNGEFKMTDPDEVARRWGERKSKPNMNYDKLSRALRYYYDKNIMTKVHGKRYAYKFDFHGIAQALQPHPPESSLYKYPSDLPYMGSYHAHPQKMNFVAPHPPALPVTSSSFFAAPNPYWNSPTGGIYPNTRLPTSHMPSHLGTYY
The note with it: protein: recombinant; tags: N-terminal GST; dsDNA, one strand shown. An outline of the steps:
as §1

The target of assay [5] is ELF1 (Homo sapiens, UniProt P32519 1-619). Conditions: protein: recombinant; tags: N-terminal GST; dsDNA, one strand shown. In outline:
as §1

Assay [6] has as its target T5, EHF (Homo sapiens, UniProt Q9NZC4 1-300).
T5 sequence: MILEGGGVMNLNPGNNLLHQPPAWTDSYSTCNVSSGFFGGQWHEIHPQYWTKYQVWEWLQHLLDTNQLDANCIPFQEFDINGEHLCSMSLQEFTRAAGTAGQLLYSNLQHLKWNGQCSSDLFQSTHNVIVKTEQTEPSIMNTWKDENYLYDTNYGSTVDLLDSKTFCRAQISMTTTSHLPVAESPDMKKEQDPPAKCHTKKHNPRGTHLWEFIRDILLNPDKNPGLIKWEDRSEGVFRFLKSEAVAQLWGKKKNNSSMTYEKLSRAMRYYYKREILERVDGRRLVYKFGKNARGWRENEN
Conditions: protein: recombinant; tags: N-terminal GST; dsDNA, one strand shown. In outline: as §1

Assay [7] has as its target SPI1 (Homo sapiens, UniProt P17947 1-270). The note with it: protein: recombinant; tags: N-terminal GST; dsDNA, one strand shown. An outline of the steps:
as §1

Assay [8] deals with SPIB (Homo sapiens, UniProt Q01892 1-262). The note with it: protein: recombinant; tags: N-terminal GST; dsDNA, one strand shown. An outline of the steps: as §1
SPIB, sequence (Q01892 whole entry): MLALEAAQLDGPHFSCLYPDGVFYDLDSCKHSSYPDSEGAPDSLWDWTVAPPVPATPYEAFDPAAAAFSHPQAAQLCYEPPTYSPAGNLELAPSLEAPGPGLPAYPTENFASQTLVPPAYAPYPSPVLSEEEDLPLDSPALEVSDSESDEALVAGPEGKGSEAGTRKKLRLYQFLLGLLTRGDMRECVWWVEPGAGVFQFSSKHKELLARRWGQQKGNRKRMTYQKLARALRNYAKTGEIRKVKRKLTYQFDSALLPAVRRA
In assay [9] the target is T6, ELK3 (Homo sapiens, UniProt P41970 1-407).
T6 sequence: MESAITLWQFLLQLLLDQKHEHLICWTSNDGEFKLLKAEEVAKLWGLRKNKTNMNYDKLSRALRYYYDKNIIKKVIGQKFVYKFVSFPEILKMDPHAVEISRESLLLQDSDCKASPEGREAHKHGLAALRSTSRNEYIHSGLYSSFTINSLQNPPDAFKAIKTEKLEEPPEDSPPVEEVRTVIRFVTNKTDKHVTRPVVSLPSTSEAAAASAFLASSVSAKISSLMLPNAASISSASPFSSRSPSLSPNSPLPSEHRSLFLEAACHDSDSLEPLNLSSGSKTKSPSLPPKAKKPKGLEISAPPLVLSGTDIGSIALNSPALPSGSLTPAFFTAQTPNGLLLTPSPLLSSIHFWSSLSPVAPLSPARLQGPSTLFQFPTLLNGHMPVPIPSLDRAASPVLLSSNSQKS
The note with it: protein: recombinant; tags: N-terminal GST; dsDNA, one strand shown. In outline: as §1

The target of assay [10] is T7, FEV (Homo sapiens, UniProt Q99581 1-238).
T7 sequence: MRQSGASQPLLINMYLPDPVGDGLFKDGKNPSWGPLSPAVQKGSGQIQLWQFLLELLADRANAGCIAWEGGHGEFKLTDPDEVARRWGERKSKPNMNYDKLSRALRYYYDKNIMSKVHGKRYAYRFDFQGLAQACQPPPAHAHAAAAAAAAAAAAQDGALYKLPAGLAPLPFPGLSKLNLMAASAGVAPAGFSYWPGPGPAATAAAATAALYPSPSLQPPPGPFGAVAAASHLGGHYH
Conditions: protein: recombinant; tags: N-terminal GST; dsDNA, one strand shown. An outline of the steps:
as §1

For assay [11], the target named is ETV5 (Homo sapiens, UniProt P41161 1-510). Conditions: protein: recombinant; tags: N-terminal GST; dsDNA, one strand shown. An outline of the steps: as §1
ETV5, sequence (P41161 whole entry): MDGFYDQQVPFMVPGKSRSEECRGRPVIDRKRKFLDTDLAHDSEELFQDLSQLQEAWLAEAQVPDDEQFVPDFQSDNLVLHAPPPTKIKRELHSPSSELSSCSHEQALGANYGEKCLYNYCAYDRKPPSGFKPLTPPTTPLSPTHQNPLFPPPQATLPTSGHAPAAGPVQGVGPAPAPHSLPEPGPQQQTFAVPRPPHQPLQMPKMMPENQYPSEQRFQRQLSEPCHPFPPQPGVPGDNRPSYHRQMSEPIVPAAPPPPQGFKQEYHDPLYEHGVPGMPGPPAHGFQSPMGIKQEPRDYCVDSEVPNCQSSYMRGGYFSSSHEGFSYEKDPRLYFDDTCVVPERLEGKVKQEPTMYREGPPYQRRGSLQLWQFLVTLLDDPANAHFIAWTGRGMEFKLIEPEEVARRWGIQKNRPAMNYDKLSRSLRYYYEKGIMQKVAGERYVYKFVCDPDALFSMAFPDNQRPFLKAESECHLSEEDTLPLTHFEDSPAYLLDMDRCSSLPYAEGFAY
Assay [12] addresses HSF1 (Homo sapiens, UniProt Q00613 1-529). The note with it: protein: recombinant; tags: N-terminal GST; chain copies: 3; dsDNA, one strand shown. An outline of the steps:
as §1

Assay [13] deals with T8, SPIC (Homo sapiens, UniProt Q8N5J4 1-248).
T8 sequence: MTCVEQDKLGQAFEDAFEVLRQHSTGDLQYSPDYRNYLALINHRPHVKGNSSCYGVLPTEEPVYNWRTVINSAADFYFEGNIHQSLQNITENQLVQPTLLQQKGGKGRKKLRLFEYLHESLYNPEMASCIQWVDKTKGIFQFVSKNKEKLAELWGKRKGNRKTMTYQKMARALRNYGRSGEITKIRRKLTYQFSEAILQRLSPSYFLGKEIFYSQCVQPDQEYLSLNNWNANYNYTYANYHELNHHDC
The note with it: protein: recombinant; tags: N-terminal GST; dsDNA, one strand shown. An outline of the steps:
as §1

Assay [14] concerns the target ELF4 (Homo sapiens, UniProt Q99607 1-663). Conditions: protein: recombinant; tags: N-terminal GST; dsDNA, one strand shown. In outline: as §1
The target in assay [15] is T9, ELK4 (Homo sapiens, UniProt P28324-2 1-405).
T9 sequence: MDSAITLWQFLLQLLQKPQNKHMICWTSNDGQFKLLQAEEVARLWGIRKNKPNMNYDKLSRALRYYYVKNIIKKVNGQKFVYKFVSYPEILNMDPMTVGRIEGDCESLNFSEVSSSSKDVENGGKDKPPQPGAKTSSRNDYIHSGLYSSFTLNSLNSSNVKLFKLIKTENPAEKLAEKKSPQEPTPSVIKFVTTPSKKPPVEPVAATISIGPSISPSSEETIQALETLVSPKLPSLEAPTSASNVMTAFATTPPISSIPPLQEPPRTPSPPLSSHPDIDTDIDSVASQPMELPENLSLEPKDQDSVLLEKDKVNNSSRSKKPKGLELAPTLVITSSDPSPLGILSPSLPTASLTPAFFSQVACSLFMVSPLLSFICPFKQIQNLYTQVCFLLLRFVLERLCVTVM
The note with it: protein: recombinant; tags: N-terminal GST; dsDNA, one strand shown. In outline: as §1

The target in assay [16] is T10, ETV2 (Homo sapiens, UniProt O00321 1-342).
T10 sequence: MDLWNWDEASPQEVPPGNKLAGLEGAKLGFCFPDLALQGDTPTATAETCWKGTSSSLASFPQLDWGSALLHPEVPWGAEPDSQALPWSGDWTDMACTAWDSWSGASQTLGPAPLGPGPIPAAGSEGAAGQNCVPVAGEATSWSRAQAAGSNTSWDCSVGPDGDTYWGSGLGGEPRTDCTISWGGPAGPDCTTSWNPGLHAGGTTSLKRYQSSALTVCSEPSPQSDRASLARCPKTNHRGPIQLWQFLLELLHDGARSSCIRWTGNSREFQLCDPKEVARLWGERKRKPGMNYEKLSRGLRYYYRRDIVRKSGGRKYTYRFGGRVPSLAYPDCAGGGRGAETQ
The note with it: protein: recombinant; tags: N-terminal GST; dsDNA, one strand shown. An outline of the steps: as §1

Assay [17] concerns the target T11, ELF3 (Homo sapiens, UniProt P78545 1-371).
T11 sequence: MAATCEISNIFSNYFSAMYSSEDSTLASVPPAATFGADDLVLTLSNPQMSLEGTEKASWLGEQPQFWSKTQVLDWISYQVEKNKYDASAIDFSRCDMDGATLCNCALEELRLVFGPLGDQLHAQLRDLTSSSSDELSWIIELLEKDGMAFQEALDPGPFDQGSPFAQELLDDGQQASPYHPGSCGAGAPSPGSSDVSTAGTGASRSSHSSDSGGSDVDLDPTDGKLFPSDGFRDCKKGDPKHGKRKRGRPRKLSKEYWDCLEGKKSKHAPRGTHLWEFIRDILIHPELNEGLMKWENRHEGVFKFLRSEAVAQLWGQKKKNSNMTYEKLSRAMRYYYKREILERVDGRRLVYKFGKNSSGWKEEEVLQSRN
Conditions: protein: recombinant; tags: N-terminal GST; dsDNA, one strand shown. In outline: as §1

Assay [18] addresses CRX (Homo sapiens, UniProt O43186 1-299). Conditions: protein: recombinant; tags: N-terminal GST; dsDNA, one strand shown. An outline of the steps: as §1
In assay [19] the target is ETV1 (Homo sapiens, UniProt P50549 1-477). Conditions: protein: recombinant; tags: N-terminal GST; dsDNA, one strand shown. An outline of the steps:
as §1

CRX, sequence (O43186 whole entry): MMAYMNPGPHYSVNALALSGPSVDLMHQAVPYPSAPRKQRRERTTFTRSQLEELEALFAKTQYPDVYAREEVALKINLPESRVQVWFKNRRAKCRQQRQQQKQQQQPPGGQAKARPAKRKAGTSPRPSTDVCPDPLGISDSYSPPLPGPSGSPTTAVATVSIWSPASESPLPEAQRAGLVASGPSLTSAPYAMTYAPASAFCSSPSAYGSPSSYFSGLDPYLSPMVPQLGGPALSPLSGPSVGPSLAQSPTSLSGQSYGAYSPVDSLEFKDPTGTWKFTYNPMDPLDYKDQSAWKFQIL
HSF1, sequence (Q00613 whole entry): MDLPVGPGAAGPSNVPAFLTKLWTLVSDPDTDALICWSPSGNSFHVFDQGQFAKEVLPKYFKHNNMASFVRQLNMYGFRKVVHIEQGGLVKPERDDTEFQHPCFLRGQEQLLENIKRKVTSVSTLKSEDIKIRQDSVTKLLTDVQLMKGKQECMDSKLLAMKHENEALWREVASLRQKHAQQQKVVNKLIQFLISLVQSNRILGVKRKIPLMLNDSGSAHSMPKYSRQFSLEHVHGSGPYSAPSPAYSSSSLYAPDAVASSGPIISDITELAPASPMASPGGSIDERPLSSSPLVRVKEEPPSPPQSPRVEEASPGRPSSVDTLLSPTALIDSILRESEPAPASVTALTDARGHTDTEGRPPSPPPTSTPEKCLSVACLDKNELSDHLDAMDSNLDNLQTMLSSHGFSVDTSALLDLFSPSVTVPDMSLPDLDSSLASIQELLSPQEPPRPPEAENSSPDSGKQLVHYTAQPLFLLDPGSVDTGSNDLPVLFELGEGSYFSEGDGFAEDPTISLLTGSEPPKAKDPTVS
ETV1, sequence (P50549 whole entry): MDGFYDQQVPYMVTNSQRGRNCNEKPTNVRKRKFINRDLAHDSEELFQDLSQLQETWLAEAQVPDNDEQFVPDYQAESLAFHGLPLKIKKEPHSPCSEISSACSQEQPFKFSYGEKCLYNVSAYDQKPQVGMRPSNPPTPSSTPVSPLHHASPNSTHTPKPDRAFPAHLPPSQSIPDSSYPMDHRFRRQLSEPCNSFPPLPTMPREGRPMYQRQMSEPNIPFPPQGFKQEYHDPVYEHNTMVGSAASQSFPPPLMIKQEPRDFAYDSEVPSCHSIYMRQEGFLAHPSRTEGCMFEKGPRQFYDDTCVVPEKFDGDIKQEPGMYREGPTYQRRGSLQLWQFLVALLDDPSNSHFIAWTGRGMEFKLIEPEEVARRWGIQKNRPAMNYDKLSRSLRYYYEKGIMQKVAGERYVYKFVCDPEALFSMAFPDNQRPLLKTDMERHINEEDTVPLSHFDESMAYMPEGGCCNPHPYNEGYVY
ELF4, sequence (Q99607 whole entry): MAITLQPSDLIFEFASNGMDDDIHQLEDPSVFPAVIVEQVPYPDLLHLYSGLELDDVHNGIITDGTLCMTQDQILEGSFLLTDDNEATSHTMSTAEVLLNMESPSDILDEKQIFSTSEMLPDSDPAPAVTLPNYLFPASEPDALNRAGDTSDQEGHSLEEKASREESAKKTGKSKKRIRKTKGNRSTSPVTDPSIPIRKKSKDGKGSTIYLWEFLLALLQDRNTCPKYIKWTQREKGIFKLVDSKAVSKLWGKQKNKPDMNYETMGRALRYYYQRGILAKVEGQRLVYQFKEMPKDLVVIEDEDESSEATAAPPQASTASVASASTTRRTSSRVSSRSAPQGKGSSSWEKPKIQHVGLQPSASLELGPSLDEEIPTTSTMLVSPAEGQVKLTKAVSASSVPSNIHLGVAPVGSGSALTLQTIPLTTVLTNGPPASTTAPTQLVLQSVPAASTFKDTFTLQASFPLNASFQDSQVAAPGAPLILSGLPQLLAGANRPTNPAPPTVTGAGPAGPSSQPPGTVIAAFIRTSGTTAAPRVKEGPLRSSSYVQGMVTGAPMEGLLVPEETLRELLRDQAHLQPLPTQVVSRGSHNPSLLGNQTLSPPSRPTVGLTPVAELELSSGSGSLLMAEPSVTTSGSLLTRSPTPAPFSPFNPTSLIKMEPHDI
ELF1, sequence (P32519 whole entry): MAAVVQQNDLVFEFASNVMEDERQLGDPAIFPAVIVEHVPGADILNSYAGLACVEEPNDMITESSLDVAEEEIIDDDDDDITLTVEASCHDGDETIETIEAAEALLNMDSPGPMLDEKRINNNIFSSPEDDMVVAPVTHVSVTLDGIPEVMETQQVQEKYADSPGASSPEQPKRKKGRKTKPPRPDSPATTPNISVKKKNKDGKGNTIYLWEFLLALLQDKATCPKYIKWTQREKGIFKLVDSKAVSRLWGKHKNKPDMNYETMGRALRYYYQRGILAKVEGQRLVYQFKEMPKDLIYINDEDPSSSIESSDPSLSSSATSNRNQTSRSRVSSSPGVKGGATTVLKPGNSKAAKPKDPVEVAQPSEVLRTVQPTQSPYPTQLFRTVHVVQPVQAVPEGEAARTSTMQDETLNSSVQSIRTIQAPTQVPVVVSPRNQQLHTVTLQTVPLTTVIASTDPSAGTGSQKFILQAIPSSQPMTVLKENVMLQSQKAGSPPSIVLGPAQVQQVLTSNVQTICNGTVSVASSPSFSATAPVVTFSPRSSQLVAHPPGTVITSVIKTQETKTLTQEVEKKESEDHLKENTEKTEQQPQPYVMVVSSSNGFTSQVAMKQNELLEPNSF

As for ATCCAC, the binding signal in assay [1] was 1.23 fold enrichment (6-mer frequency, TF over GST control); in [2], 1.28 fold enrichment (6-mer frequency, TF over GST control); in assay [3] it was 1.32 fold enrichment (6-mer frequency, TF over GST control); in [4], 1.22 fold enrichment (6-mer frequency, TF over GST control); in assay [5] it was 1.22 fold enrichment (6-mer frequency, TF over GST control); in assay [6], 1.25 fold enrichment (6-mer frequency, TF over GST control). Moreover, the binding signal is 1.15 fold enrichment (6-mer frequency, TF over GST control) in assay [7]; 1.19 fold enrichment (6-mer frequency, TF over GST control) in assay [8]; 1.27 fold enrichment (6-mer frequency, TF over GST control) in [9]; 1.14 fold enrichment (6-mer frequency, TF over GST control) in assay [10]; 1.18 fold enrichment (6-mer frequency, TF over GST control) in assay [11]; 1.36 fold enrichment (6-mer frequency, TF over GST control) in assay [12]. Also, the binding signal was 1.24 fold enrichment (6-mer frequency, TF over GST control) in assay [13]; 1.22 fold enrichment (6-mer frequency, TF over GST control) in [14]; 1.32 fold enrichment (6-mer frequency, TF over GST control) in assay [15]; 1.23 fold enrichment (6-mer frequency, TF over GST control) in [16]; 1.14 fold enrichment (6-mer frequency, TF over GST control) in [17]; 1.48 fold enrichment (6-mer frequency, TF over GST control) in [18]. Also, the binding signal in assay [19] is 1.2 fold enrichment (6-mer frequency, TF over GST control).
